Assay results reported in PubChem BioAssay (EPA / NIEHS).
Values joined by “and” are separate entries in the source; they are usually repeats but may differ in a detail not shown here. Equal entries are not always repeated. Records with an inconclusive call do not appear. Some compounds were tested as several samples or in several runs, with calls that do not always agree. Active and inactive are the calls of the source. How the source made its calls, unless noted: active means hit-call score of the fitted dose curve at least 0.9, where 1 is the maximum; inactive means score below 0.9.

Experiments:
[1] = BSK_LPS_PGE2: BioMAP Diversity Plus: LPS Assay for Prostaglandin E2 (PGE2) Biomarker Activity (AID 2283082); conditions: primary human HUVEC with PBMC; actives raise or lower the signal;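 on AC50: secreted prostaglandin E2 measured by ELISA in LPS-stimulated co-culture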
How it was run: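 HUVEC plus human PBMC co-culture stimulated with LPS; secreted PGE2 quantified by ELISA 24 h after chemical dosing. Activity fitted bidirectionally against DMSO baseline; parallel SRB staining (0.1% SRB after 10% TCA fixation, 560 nm) flags overt cytotoxicity.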

[2] = read-out: Macrophage colony-stimulating factor (MCSF), CSF1 (gene 1435); test: BSK_LPS_MCSF: BioMAP Diversity Plus: LPS Assay for Macrophage colony-stimulating factor (MCSF) Biomarker Activity (AID 2283083); conditions: primary human HUVEC with PBMC; actives raise or lower the signal
How it was run: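 ELISA readout of M-CSF after 24 h compound exposure in a human endothelial/PBMC co-culture. Activity, in either direction, is fitted relative to DMSO vehicle.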

[3] = read-out: Tissue Factor, F3 (gene 2152); test: BSK_LPS_TissueFactor: BioMAP Diversity Plus: LPS Assay for Tissue Factor Biomarker Activity (AID 2283084); conditions: primary human HUVEC with PBMC; actives raise or lower the signal
How it was run: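 ELISA signal for cell-surface Tissue Factor (CD142) was read 24 h after compound dosing of an LPS-stimulated human endothelial–PBMC primary co-culture. Gain or loss of signal was scored relative to DMSO.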

[4] = read-out: Tumor necrosis factor (Homo sapiens) (UniProt P01375); test: BSK_LPS_TNFa: BioMAP Diversity Plus: LPS Assay for Tumour Necrosis Factor alpha (TNFa) Biomarker Activity (AID 2283085); conditions: primary human HUVEC with PBMC; actives raise or lower the signal
How it was run: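 Human umbilical vein endothelial cells co-cultured with PBMC and stimulated with LPS. TNFa was measured by ELISA 24 h after chemical dosing, fitted bidirectionally relative to DMSO.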

CD38, CD38 (gene 952) = test: BSK_SAg_CD38: BioMAP Diversity Plus: SAg Assay for CD38 Biomarker Activity (AID 2283087); conditions: primary human HUVEC with PBMC; actives raise or lower the signal
How it was run: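 Human HUVEC plus PBMC co-culture stimulated with superantigen; CD38 measured by ELISA 24 h after chemical dosing. Fluorescence read-out, bidirectional fit against DMSO; cytotoxicity tracked in parallel by SRB and Alamar Blue.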

CD40, CD40 (gene 958) = test: BSK_SAg_CD40: BioMAP Diversity Plus: SAg Assay for CD40 Biomarker Activity (AID 2283088); conditions: primary human HUVEC with PBMC; actives raise or lower the signal
How it was run: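 Compounds were dosed onto a human primary endothelial–PBMC co-culture, and after 24 h CD40 was quantified by ELISA using a fluorescence signal. Activity in either direction was fitted relative to DMSO.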

CD69, CD69 (gene 969) = test: BSK_SAg_CD69: BioMAP Diversity Plus: SAg Assay for CD69 Biomarker Activity (AID 2283089); conditions: primary human HUVEC with PBMC; actives raise or lower the signal;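 on AC50: cell surface CD69 protein quantified by ELISA with fluorescence detection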
How it was run: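 Primary human vascular co-culture (umbilical vein endothelium with peripheral blood mononuclear cells) exposed to test chemical for 24 h. CD69 levels quantified by fluorescence ELISA; DMSO served as negative control for bidirectional fitting.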

[5] = read-out: Monocyte Chemoattractant Protein-1 (MCP1), CCL2 (gene 6347); test: BSK_SAg_MCP1: BioMAP Diversity Plus: SAg Assay for Monocyte Chemoattractant Protein-1 (MCP1) Biomarker Activity (AID 2283090); conditions: primary human HUVEC with PBMC; actives raise or lower the signal
How it was run: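 MCP-1 levels in the endothelial–PBMC SAg co-culture were quantified by ELISA at 24 h post-dosing; both increases and decreases versus DMSO scored. Cytotoxicity monitored by SRB total protein in parallel cultures.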

[6] = read-out: E-selectin (Homo sapiens) (UniProt P16581); test: BSK_SAg_Eselectin: BioMAP Diversity Plus: SAg Assay for Eselectin Biomarker Activity (AID 2283091); conditions: primary human HUVEC with PBMC; actives raise or lower the signal
How it was run: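 Co-culture: HUVEC + PBMC. Dose compound; 24 h. ELISA for E-selectin. Bidirectional fit vs DMSO.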

[7] = read-out: Monokine induced gamma interferon (MIG), CXCL9 (gene 4283); test: BSK_SAg_MIG: BioMAP Diversity Plus: SAg Assay for Monokine induced gamma interferon (MIG) Biomarker Activity (AID 2283092); conditions: primary human HUVEC with PBMC; actives raise or lower the signal
How it was run: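 Endothelial cells and PBMC were co-cultured, exposed to test chemicals, and sampled 24 h later. MIG was measured by ELISA, and responses were fitted in both directions relative to DMSO.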

[8] = BSK_SAg_PBMCCytotoxicity: PBMC Cytotoxicity Assessment in the BioMAP Diversity Plus: SAg Assay (AID 2283093); conditions: primary human HUVEC with PBMC;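 further: PBMC viability measured as Alamar Blue reduction fluorescence at 546/580 nm; fitted both ways against DMSO so a hit may be loss or gain of signal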;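 on AC50: PBMC superantigen activated with SEB plus TSST-1 one hour after compound addition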
How it was run: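 HUVEC/PBMC co-culture; PBMC exposed to chemical 1 h before SEB and TSST-1 activation (20 ng/mL each), incubated 90 h, then Alamar Blue 6 h, fluorescence 546/580 nm. Bidirectional fit versus DMSO baseline.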

[9] = read-out: Interleukin-8 (IL8), CXCL8 (gene 3576); test: BSK_SAg_IL8: BioMAP Diversity Plus: SAg Assay for Interleukin-8 (IL8) Biomarker Activity (AID 2283094); conditions: primary human HUVEC with PBMC; actives raise or lower the signal
How it was run: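 Human umbilical vein endothelial cells co-cultured with PBMC, stimulated with superantigen; IL-8 measured by ELISA 24 h after chemical dosing. Bidirectional fitting versus DMSO; SRB staining in parallel cultures tracks cytotoxicity.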

[10] = BSK_SAg_Proliferation: Cell Proliferation Assessment in the BioMAP Diversity Plus: SAg Assay (AID 2283095); conditions: primary human HUVEC with PBMC
How it was run: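 Human umbilical vein endothelial cells co-cultured with PBMC; sulforhodamine B total-protein staining (0.1% SRB after 10% TCA fixation, absorbance 560 nm) at 96 h in sub-confluent culture. Fitted bidirectionally against DMSO.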

[11] = BSK_SAg_SRB: Viability Assessment in the BioMAP Diversity Plus: SAg Assay (AID 2283096); conditions: primary human HUVEC with PBMC;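 further: cells read one day after compound addition; hits may be either gain or loss of signal compared with DMSO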
How it was run: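 Human umbilical vein endothelial cells co-cultured with PBMC, read 24 h after compound dosing. Total protein measured by sulforhodamine B staining (0.1% SRB after 10% TCA fixation, absorbance 560 nm); bidirectional fit versus DMSO baseline.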

[12] = molecular target: human CYP1A2, CYP1A2 (gene 1544) (UniProt P05177); test: NVS_ADME_hCYP1A2: NovaScreen (NVS) CYP450-related Enzyme Activity (ADME) Assay for human CYP1A2 (AID 2283102; active means hit-call score of the fitted dose curve at least 0.9, where 1 is the maximum;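 further: fluorescence from turnover of a fluorogenic substrate by recombinant insect-cell CYP1A2; potency for inhibition since loss of fluorescence marks reduced CYP1A2 activity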)
How it was run: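 rec. hCYP1A2 (insect cells), cell-free; fluorogenic substrate; 0.5 h; FI read. Baseline = acetonitrile; signal loss = inhibition. 10 uM duplicate primary → conc. series for actives.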

[13] = read-out: Vascular cell adhesion molecule 1 (VCAM1), VCAM1 (gene 7412); test: BSK_LPS_VCAM1: BioMAP Diversity Plus: LPS Assay for Vascular cell adhesion molecule 1 (VCAM1) Biomarker Activity (AID 2283086); conditions: primary human HUVEC with PBMC; actives raise or lower the signal
How it was run: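 Human umbilical vein endothelial cells co-cultured with PBMC and stimulated with LPS; VCAM-1 measured by ELISA 24 h after dosing. Bidirectional curve fitting against DMSO baseline; cytotoxicity tracked in parallel by SRB total-protein staining.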

[14] = molecular target: human CYP19A1, CYP19A1 (gene 1588) (UniProt P11511); test: NVS_ADME_hCYP19A1: NovaScreen (NVS) CYP450-related Enzyme Activity (ADME) Assay for human CYP19A1 (AID 2283098; active means hit-call score of the fitted dose curve at least 0.9, where 1 is the maximum)
How it was run: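 Recombinant enzyme in a cell-free format, read 0.5 h after dosing by fluorescence from a fluorogenic substrate. Loss of signal was fitted against acetonitrile as baseline. Primary screen in duplicate at 10 uM, actives then tested in concentration series.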

[15] = molecular target: human CYP1A1, CYP1A1 (gene 1543) (UniProt P04798); test: NVS_ADME_hCYP1A1: NovaScreen (NVS) CYP450-related Enzyme Activity (ADME) Assay for human CYP1A1 (AID 2283100; active means hit-call score of the fitted dose curve at least 0.9, where 1 is the maximum)
How it was run: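 Recombinant hCYP1A1 + fluorogenic substrate, cell-free; 1 h; fluorescence read. Single-point 10 uM (duplicate) → concentration series, max 20 uM. Acetonitrile negative control.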

[16] = molecular target: human CYP2B6, CYP2B6 (gene 1555) (UniProt P20813); test: NVS_ADME_hCYP2B6: NovaScreen (NVS) CYP450-related Enzyme Activity (ADME) Assay for human CYP2B6 (AID 2283101; active means hit-call score of the fitted dose curve at least 0.9, where 1 is the maximum)
How it was run: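 Cell-free recombinant enzyme assay with a fluorogenic substrate; fluorescence intensity read 1 hour after dosing. Loss of signal relative to acetonitrile negative control indicates inhibition. Primary screen run in duplicate at 10 uM, actives then tested in concentration series.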

Measured: AC50

human CYP19A1, CYP19A1 (gene 1588), sequence (P11511 whole entry, looked up): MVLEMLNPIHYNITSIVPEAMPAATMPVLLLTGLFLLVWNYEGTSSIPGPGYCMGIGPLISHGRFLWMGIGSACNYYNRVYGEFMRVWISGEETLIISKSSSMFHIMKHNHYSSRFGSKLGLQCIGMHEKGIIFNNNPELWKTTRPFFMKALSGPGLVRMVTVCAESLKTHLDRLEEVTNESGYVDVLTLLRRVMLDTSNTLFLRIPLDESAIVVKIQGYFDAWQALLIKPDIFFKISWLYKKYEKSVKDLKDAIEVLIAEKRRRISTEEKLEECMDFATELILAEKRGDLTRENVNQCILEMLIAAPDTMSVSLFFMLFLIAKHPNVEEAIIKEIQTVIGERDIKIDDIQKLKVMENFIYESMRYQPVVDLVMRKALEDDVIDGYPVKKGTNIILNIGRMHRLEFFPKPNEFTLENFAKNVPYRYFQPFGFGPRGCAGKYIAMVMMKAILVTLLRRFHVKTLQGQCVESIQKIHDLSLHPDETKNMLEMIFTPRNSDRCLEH
E-selectin (Homo sapiens), sequence (P16581 whole entry, looked up): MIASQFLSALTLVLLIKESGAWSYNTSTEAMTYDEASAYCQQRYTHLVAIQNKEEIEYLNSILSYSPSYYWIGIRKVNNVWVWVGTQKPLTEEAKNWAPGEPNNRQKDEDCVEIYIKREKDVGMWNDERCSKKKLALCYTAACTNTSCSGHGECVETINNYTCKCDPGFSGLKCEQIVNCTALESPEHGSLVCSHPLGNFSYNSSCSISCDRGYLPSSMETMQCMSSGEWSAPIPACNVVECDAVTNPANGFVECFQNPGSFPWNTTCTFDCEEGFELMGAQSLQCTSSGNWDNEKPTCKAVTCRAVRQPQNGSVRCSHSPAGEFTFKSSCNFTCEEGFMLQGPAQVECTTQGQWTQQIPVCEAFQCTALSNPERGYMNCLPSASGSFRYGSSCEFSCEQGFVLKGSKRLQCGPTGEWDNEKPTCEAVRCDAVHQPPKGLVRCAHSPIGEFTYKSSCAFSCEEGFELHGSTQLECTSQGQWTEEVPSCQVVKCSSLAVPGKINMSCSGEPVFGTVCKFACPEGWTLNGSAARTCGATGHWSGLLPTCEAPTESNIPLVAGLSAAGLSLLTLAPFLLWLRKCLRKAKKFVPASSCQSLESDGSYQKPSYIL
Tumor necrosis factor (Homo sapiens), sequence (P01375 whole entry, looked up): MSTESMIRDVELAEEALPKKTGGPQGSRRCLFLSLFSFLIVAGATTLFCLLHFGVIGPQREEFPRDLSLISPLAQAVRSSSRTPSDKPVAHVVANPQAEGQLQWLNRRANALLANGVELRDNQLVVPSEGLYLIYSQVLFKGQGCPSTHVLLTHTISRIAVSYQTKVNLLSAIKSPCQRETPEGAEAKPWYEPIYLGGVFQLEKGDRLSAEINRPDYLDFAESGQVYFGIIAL
human CYP1A2, CYP1A2 (gene 1544), sequence (P05177 whole entry, looked up): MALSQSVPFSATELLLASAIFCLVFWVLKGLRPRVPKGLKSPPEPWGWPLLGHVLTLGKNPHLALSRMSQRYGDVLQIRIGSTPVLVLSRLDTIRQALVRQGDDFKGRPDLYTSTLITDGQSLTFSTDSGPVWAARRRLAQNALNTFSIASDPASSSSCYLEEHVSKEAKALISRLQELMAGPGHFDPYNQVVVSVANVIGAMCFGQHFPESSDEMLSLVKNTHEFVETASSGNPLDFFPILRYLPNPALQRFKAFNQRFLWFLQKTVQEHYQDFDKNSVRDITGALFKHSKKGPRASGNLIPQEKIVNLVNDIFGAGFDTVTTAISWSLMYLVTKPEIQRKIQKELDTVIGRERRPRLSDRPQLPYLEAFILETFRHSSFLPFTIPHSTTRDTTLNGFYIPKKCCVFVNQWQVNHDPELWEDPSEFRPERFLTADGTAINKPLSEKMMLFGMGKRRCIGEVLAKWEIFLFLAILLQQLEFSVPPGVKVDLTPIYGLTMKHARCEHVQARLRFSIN
human CYP1A1, CYP1A1 (gene 1543), sequence (P04798 whole entry, looked up): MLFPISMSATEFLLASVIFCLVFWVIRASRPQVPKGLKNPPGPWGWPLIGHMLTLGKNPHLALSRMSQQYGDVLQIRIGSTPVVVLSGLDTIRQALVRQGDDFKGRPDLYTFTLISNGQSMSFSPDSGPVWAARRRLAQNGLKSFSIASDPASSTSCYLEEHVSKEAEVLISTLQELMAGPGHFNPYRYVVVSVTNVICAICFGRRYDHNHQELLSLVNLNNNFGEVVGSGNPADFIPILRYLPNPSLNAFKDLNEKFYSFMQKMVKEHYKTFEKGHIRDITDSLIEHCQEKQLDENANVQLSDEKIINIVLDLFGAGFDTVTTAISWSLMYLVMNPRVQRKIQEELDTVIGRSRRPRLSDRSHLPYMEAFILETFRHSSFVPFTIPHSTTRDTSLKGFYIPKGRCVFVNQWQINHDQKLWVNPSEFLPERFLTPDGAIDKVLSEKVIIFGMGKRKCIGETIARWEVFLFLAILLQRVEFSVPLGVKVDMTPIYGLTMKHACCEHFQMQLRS
human CYP2B6, CYP2B6 (gene 1555), sequence (P20813 whole entry, looked up): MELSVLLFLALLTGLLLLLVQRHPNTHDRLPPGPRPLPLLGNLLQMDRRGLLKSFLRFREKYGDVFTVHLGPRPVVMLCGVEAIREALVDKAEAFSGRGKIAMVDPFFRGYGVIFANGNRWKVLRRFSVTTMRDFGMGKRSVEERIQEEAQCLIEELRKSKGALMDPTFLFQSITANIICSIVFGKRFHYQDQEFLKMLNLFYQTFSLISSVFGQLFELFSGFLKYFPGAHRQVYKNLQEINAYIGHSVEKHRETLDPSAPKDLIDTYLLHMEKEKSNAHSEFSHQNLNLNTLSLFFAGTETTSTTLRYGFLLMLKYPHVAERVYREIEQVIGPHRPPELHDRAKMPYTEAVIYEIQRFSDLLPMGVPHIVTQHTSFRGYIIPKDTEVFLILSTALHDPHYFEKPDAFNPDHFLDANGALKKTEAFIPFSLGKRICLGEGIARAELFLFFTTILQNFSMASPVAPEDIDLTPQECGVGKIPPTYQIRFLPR

CCCN(CCC)c1c([N+](=O)[O-])cc(C(F)(F)F)c(N)c1[N+](=O)[O-]
inactive: [1] | [3] | CD38, CD38 (gene 952) | CD69, CD69 (gene 969)
active: [2] 20 µM | [4] 30.2 µM | CD40, CD40 (gene 958) 28.9 µM | [5] 31 µM | [6] 29.3 µM | [7] 31.7 µM | [8] 15 µM | [9] 20 µM | [10] 21 µM | [11] 14.7 µM | [12] 6.02 µM

COC(=O)c1ccc(CNS(C)(=O)=O)cc1S(=O)(=O)NC(=O)Nc1nc(OC)cc(OC)n1
not listed: [12] | [13] | [14] | [15] | [16]
inactive: all other assays above

COC(=O)c1cccc(C)c1S(=O)(=O)NC(=O)Nc1nc(OCC(F)(F)F)nc(N(C)C)n1
not listed: [12] | [14] | [15] | [16]
inactive: all other assays above

CCSC(=O)N(CC(C)C)CC(C)C
not listed: [12] | [13] | [14] | [15] | [16]
inactive: all other assays above

CCCOC(=O)c1ccc(C(=O)OCCC)nc1
active: CD38, CD38 (gene 952) 0.624 µM | CD40, CD40 (gene 958) 3.09 µM
not listed: [1] | [12] | [15] | [16]
inactive: all other assays above

CCC(C)OC(=O)N1CCCCC1CCO (stereo not drawn)
not listed: [1] | [12] | [14] | [15] | [16]
inactive: all other assays above

CC(C)(c1ccc(O)cc1)c1ccc(O)cc1
inactive: [2] | [3] | [4] | [13] | CD38, CD38 (gene 952) | CD40, CD40 (gene 958) | CD69, CD69 (gene 969) | [5] | [6] | [7] | [8] | [9] | [11] | [14] | [15] | [16]
active: [4] 2.8 µM | [13] 25.5 µM and 27 µM and 20 µM | CD38, CD38 (gene 952) 13.8 µM | CD40, CD40 (gene 958) 20.3 µM and 5.31 µM | [5] 20 µM | [6] 24.9 µM | [9] 14.5 µM | [10] 20.3 µM and 28.7 µM and 25.7 µM | [15] 5.22 µM | [16] 12.1 µM

CCCCC(CC)CN1C(=O)C2C3C=CC(C3)C2C1=O (stereo not drawn)
inactive: [1] | [3] | [5] | [6] | [7] | [9] | [14]
active: [2] 15.5 µM | [4] 0.237 µM | [13] 20 µM | CD38, CD38 (gene 952) 26.3 µM | CD69, CD69 (gene 969) 20 µM | [8] 15.3 µM | [10] 32.7 µM | [11] 20 µM | [12] 5.57 µM

COC(=O)c1ccccc1S(=O)(=O)NC(=O)Nc1nc(OC(F)F)cc(OC(F)F)n1
active: [4] 12 µM | [12] 5.43 µM
not listed: [14] | [15] | [16]
inactive: all other assays above

CCCCOC(=O)C(C)Oc1ccc(Oc2ccc(C(F)(F)F)cn2)cc1 (stereo not drawn)
not listed: [1] | [12] | [14] | [15] | [16]
inactive: all other assays above

COc1c(Cl)ccc(Cl)c1C(=O)O
active: [5] 11.8 µM
not listed: [12] | [13] | [14] | [15] | [16]
inactive: all other assays above

CN(C)C(=O)Nc1ccc(Cl)c(Cl)c1
active: [1] 7.82 µM | [12] 1.63 µM
not listed: [13] | [14] | [15] | [16]
inactive: all other assays above
